In PubChem BioAssay (NCI) one finds growth data, which are given here for six molecules.

About 83,000 compounds went through this panel and 20% of them were active in at least one assay; those are over-represented in the sample as a whole.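 Treatment: one concentration, 48 hours, 96-well format. Scoring: percent growth, with anything below 10 considered active.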 A number with no mark means an inactive call. The source made the active and inactive calls.

Some test systems named below: SK-MEL-2 melanoma; EKVX NSCLC; SN12C renal; UO-31 renal; TK-10 renal; ACHN renal; CAKI-1 renal; A498 renal; CCRF-CEM leukemia; MOLT-4 leukemia; RPMI-8226 leukemia; OVCAR-8 ovarian; OVCAR-5 ovarian; OVCAR-4 ovarian; SK-OV-3 ovarian; OVCAR-3 ovarian; HS 578T breast; NCI/ADR-RES ovarian; IGROV1 ovarian.
What all share (assay): NCI-60 one-dose screen, 48 h (100 = growth as untreated, 0 = no growth, -100 = all killed)
Common to all, as to details: 10 µM unless noted

For the molecule `CC(C)CC(NC(=O)CN(Cc1ccccc1)S(C)(=O)=O)C(=O)O` (stereo not drawn), the growth in the assay on SK-MEL-2 melanoma was 125%; in the assay with EKVX NSCLC, 97.9%; in the assay on SN12C renal it was 108%; with UO-31 renal, 96.7%; in the assay with TK-10 renal, 93.9%; in the assay on ACHN renal, 102%. The growth in the assay on CAKI-1 renal was 62.2%; in the assay with A498 renal it was 95.3%; in the assay with CCRF-CEM leukemia, 98.2%; in the assay on MOLT-4 leukemia it was 94.7%; in the assay on RPMI-8226 leukemia, 102%; in the assay with OVCAR-8 ovarian, 100%. Moreover, the growth in the assay with OVCAR-5 ovarian was 94%; in the assay with OVCAR-4 ovarian it was 104%; in the assay with SK-OV-3 ovarian it was 90.9%; in the assay on OVCAR-3 ovarian it was 96.6%; with HS 578T breast, 91.6%; with NCI/ADR-RES ovarian, 98.9%.
Regarding `COc1ccc(OC)c(-c2c(C#N)c(-c3ccc(Cl)cc3)nc3c2c(-c2ccccc2)nn3-c2ccccc2)c1`, the growth in the assay on SK-MEL-2 melanoma was 102%; in the assay with EKVX NSCLC, 102%; in the assay with SN12C renal, 95%; in the assay with UO-31 renal, 81.4%; in the assay on TK-10 renal, 103%; with ACHN renal, 102%. For the same molecule, the growth is 67.9% in the assay with CAKI-1 renal; 113% with A498 renal; 98.8% in the assay with CCRF-CEM leukemia; 86.1% with MOLT-4 leukemia; 95.8% in the assay on RPMI-8226 leukemia; 101% in the assay on OVCAR-8 ovarian. In addition, the growth in the assay with OVCAR-5 ovarian is 101%; in the assay on SK-OV-3 ovarian, 100%; with IGROV1 ovarian it was 108%; in the assay with OVCAR-3 ovarian, 107%; with HS 578T breast, 100%; in the assay with NCI/ADR-RES ovarian, 99.6%.
For `NC(=S)N/N=C/Cc1ccccc1`, the growth in the assay with SK-MEL-2 melanoma was 106%; with EKVX NSCLC it was 89.1%; in the assay on SN12C renal, 102%; with UO-31 renal it was 64.4%; in the assay with TK-10 renal it was 107%; in the assay with ACHN renal, 102%. For the same molecule, the growth is 116% in the assay with CAKI-1 renal; 99.8% with A498 renal; 69.9% in the assay on CCRF-CEM leukemia; 78.7% in the assay on MOLT-4 leukemia; 88.3% with RPMI-8226 leukemia; 84.3% in the assay on OVCAR-8 ovarian. In addition, the growth in the assay on OVCAR-5 ovarian was 120%; in the assay with SK-OV-3 ovarian, 111%; in the assay with IGROV1 ovarian, 79%; in the assay with OVCAR-3 ovarian, 109%; in the assay with HS 578T breast it was 103%; in the assay with NCI/ADR-RES ovarian, 83.7%.
Regarding `COc1ccc2c(c1)O/C(=C\c1cccc(OCC(=O)Nc3nc(C)c(C)s3)c1)C2=O`, the growth in the assay on SK-MEL-2 melanoma was 89.3%; with EKVX NSCLC, -13.4% (active); in the assay with SN12C renal, 33.8%; with UO-31 renal, -74.9% (active); with TK-10 renal it was 111%; in the assay on ACHN renal, 98.7%. Besides, the growth in the assay with CAKI-1 renal is -82.7% (active); in the assay with A498 renal, 114%; with CCRF-CEM leukemia it was -66.8% (active); with MOLT-4 leukemia it was 19.2%; with RPMI-8226 leukemia, -59.8% (active); with OVCAR-8 ovarian, 15.1%. Also, the growth in the assay with OVCAR-5 ovarian is 12.7%; with OVCAR-4 ovarian it was 67.8%; in the assay on SK-OV-3 ovarian, 101%; in the assay with OVCAR-3 ovarian, -33.1% (active); in the assay with HS 578T breast, 42.9%; with NCI/ADR-RES ovarian it was -10.7% (active).
For the molecule `O=C(Nc1cccc2c(O)c(N=Nc3ccc(S(=O)(=O)Nc4nccs4)cc3)cc(N=Nc3ccc(S(=O)(=O)Nc4nccs4)cc3)c12)C(Cl)Cl`, the growth is 52.6% in the assay with SK-MEL-2 melanoma; 90.5% in the assay on EKVX NSCLC; 111% with SN12C renal; 68.3% in the assay on UO-31 renal; 122% in the assay on TK-10 renal; 57.4% in the assay with ACHN renal. The growth is 76.8% with CAKI-1 renal; 85% in the assay on A498 renal; 72.5% with CCRF-CEM leukemia; 153% with MOLT-4 leukemia; -10.9% (active) in the assay with RPMI-8226 leukemia; 59.1% in the assay on OVCAR-8 ovarian. Besides, the growth is 112% with OVCAR-5 ovarian; 90.3% in the assay on OVCAR-4 ovarian; 107% in the assay on SK-OV-3 ovarian; 35.9% in the assay on OVCAR-3 ovarian; 56.4% with HS 578T breast; 101% in the assay on NCI/ADR-RES ovarian.
Regarding `COc1ccc(NC(=O)CSc2nc(C)c(C(C)=O)n2-c2ccc(Cl)cc2)cc1`, the growth with SK-MEL-2 melanoma was 102%; in the assay with EKVX NSCLC, 95.5%; with SN12C renal, 92.5%; in the assay with UO-31 renal, 102%; with TK-10 renal, 125%; in the assay with ACHN renal it was 99%. Further, the growth in the assay on CAKI-1 renal was 97.8%; with A498 renal, 75.6%; in the assay with CCRF-CEM leukemia, 108%; in the assay on MOLT-4 leukemia, 91%; in the assay on RPMI-8226 leukemia, 97.3%; with OVCAR-8 ovarian it was 88.7%. Moreover, the growth was 98.6% in the assay on OVCAR-5 ovarian; 85.3% with OVCAR-4 ovarian; 95.1% in the assay on IGROV1 ovarian; 100% in the assay with OVCAR-3 ovarian; 90.4% in the assay on HS 578T breast; 89.4% in the assay on NCI/ADR-RES ovarian.
